# According to paper PMC4336329 (PLoS ONE, 2015):
# In all, about 310,000 compounds went through this assay and about 2,200 (0.71%) showed an effect of 50% or more. Effects have a minus sign here. Shown is part of a subset that was picked to be rich in strong results.
# Molecular target: human ether-à-go-go-related gene (hERG) potassium channel (human, UniProt Q12809)
# Assay: primary screen, population patch clamp on CHO cells stably expressing hERG; higher = less effect of the substance
# human ether-à-go-go-related gene (hERG) potassium channel, sequence (Q12809 whole entry, looked up): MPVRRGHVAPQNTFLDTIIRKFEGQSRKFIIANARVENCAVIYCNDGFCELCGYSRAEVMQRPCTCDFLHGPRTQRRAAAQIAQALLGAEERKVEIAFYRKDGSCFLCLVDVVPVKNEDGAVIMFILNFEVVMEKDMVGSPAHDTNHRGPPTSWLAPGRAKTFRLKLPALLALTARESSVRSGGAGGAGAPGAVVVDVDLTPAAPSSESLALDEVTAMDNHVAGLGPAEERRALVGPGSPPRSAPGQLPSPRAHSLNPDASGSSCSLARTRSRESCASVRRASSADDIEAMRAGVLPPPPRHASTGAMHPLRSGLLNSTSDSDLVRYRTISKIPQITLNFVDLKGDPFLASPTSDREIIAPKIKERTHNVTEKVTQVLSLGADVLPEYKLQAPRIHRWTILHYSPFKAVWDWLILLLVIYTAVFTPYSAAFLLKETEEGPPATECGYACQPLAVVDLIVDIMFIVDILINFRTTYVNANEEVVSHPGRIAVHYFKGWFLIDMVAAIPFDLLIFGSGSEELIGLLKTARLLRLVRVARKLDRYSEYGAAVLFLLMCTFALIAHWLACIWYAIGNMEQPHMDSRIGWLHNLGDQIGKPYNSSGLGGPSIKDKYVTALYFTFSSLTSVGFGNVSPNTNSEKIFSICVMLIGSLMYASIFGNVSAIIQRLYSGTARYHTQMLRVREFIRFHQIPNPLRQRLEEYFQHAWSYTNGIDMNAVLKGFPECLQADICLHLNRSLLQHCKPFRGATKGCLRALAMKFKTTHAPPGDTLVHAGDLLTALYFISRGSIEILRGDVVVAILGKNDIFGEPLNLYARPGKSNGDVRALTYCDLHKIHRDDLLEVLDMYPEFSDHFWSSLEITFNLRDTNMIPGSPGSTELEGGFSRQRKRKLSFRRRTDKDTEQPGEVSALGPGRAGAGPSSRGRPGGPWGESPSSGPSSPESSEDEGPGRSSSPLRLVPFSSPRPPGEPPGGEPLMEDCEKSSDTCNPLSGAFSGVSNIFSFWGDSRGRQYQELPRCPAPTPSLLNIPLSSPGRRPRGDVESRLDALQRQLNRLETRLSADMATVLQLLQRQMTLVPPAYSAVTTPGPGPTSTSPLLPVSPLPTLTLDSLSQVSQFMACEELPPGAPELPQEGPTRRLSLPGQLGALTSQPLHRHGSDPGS
row,SMILES,"hERG current change (%, negative = inhibition) at 1uM"
1,CS(=O)(=O)N1CCc2cc(C(=O)Nc3ccc(COCC(F)(F)F)cc3)ccc21,10.4%
2,CC(=O)Nc1ccc(N2CCC(C)CC2)c([N+](=O)[O-])c1,7.46%
3,COc1ccc(CCn2c(=N)c(C(=O)NC3CCCC3)cc3c(=O)n4cccc(C)c4nc32)cc1,-79.9%
4,O=[N+]([O-])c1ccc2c(c1)OCCOCCOCCOCCOCCOCCO2,-32.5%
5,COc1ccccc1OCC(=O)Nc1ccccc1C(=O)NC1CC1,1.98%
6,COc1cc2c(c(OC)c1OC)-c1c(cc(OC)c(OC)c1OC)C[C@H](C)[C@H](C)C2,-22.5%
7,CCOc1ccc(S(=O)(=O)N(CC(=O)NCc2ccncc2)c2ccc(C)cc2)cc1,-14.6%
8,CC(C)CN1CCC(=O)N([C@H](COc2ccccc2)c2ccccc2)CC1,-64.3%
9,CCOC(=O)c1nnc(-c2ccccc2)nc1NC,2.74%
10,CCN1CCN(S(=O)(=O)c2cc(OC)ccc2OC)CC1,19%
11,CCC(CC)c1nnc(NC(=O)c2cccc(S(=O)(=O)N3CCc4ccccc43)c2)s1,13.3%
12,CCCCCn1c(=O)c(C(=O)c2ccccc2)nc2ccccc21,-52.5%
13,CCn1c(=NC(=O)CSCC(=O)Nc2nccs2)sc2ccccc21,2.45%
14,COc1ccc(C(F)(F)F)cc1NC(=O)c1nc2nc(C)cc(C(F)F)n2n1,17.2%
15,CCOc1cc(C2NC(=O)NC(C)=C2C(=O)OC(C)CC)cc(Br)c1O (stereo not drawn),10.2%
16,COC(=O)c1cc(OC)c(OC)cc1NC(=O)C(C)c1ccc([N+](=O)[O-])cc1 (stereo not drawn),8.84%
17,Cc1ccc(S(=O)(=O)N(CC(O)CN2CCCC2)c2ccccc2)cc1 (stereo not drawn),-44.8%
18,O=C(CN1C(=O)c2cccc3cccc(c23)C1=O)NCCCO,9.32%
19,O=C(CN1CCN(Cc2ccc3c(c2)OCO3)CC1)Nc1ccc(N2CCOCC2)cc1,8.8%
20,O=C(O)CN(Cc1ccco1)S(=O)(=O)c1ccc(F)cc1,11.9%

row,SMILES,"hERG current change (%, negative = inhibition) at 1uM"
1,CC[n+]1c(/C=C/C=C/c2ccc(N(C)C)cc2)sc2ccccc21.[O-][Cl+3]([O-])([O-])[O-],-29%
2,O=C(c1cnn2c(C(F)(F)F)cc(-c3ccco3)nc12)N1CCCc2ccccc21,-1.81%
3,O=C(COC(=O)CCN1C(=O)c2ccccc2C1=O)Nc1ccccc1[N+](=O)[O-],16.6%
4,O=C(NCc1ccccc1)c1cnsn1,7.4%
5,CCCn1c2ccccc2c2cnn(CC(=O)NCCN(C)C)c(=O)c21,-12.5%
6,COc1ccc(-c2[nH]ncc2CN2CCC(OCc3ccccn3)CC2)c(F)c1,2.13%
7,COc1ccc(CCn2c(=N)c(C(=O)NCCN3CCOCC3)cc3c(=O)n4ccccc4nc32)cc1OC,10.4%
8,COc1ccc(CCNC(=O)CN(C2CCCCC2)S(C)(=O)=O)cc1,4.21%
9,CC(C(=O)NC(=O)NC1CCCCC1)N(C)CC(=O)Nc1ccc(F)c(F)c1F (stereo not drawn),12.1%
10,Cc1ccc(Cl)cc1N1CCN(C(=O)Cc2c(C(=O)O)[nH]c3ccc(Cl)cc23)CC1,22.4%
11,Cc1cc(C)c(S(=O)(=O)NCc2ccncc2)c(C)c1,5.64%
12,Cc1cccn2c(=O)c3cc(C(=O)NCC4CCCO4)c(=N)n(Cc4cccnc4)c3nc12 (stereo not drawn),-96.3%
13,O=[N+]([O-])c1cc(C(F)(F)F)ccc1NC1CCN(Cc2ccccc2)CC1,3.28%
14,CCOC(=O)C1(CCOc2ccccc2)CCN(Cc2ccc3c(c2)OCCO3)CC1,-25.8%
15,CCn1nccc1C(=O)Nc1nc2ccccc2n1CCN1CCCCC1,-11.2%
16,CCCCC(c1nnnn1C1CCCC1)N1CCN(C2CCCCC2)CC1 (stereo not drawn),-63.1%
17,Cc1cc2oc(=O)cc(CN3CCN(Cc4ccccc4)CC3)c2cc1O,-12.5%
18,O=C(Oc1ccccc1O)c1cccc2ccccc12,6.76%
19,COc1ccc(-c2cc(C)no2)cc1S(=O)(=O)N(C)c1ccc(C)cc1,4.37%
20,COc1ccc(C(=O)C2CN(C)CC2c2ccc(Cl)cc2)cc1 (stereo not drawn),-18.3%

row,SMILES,"hERG current change (%, negative = inhibition) at 1uM"
1,COc1ccc(CCNC(=O)C2CCN(Cc3nc(-c4ccccc4F)oc3C)CC2)cc1OC,-17.3%
2,COc1cccc(C(=O)N(C)CC2CCN(CCc3cccc(C(F)(F)F)c3)CC2)c1,-70.3%
3,CC1CC(C)CN(CC(=O)c2cccs2)C1 (stereo not drawn),-7.65%
4,CCN(CC)C(=O)CN(c1cccc(OC)c1)S(=O)(=O)c1ccc(C)cc1,13.2%
5,CCN(CC(=O)NCc1ccc(F)cc1)C(=O)CN1CCN(c2cc(Cl)ccc2C)CC1,-68.2%
6,Cc1ccc(C(=O)NCCN2C3=NC[C@H](C(C)C)N3C[C@H]2Cc2ccc(O)cc2)cc1Br,0.0506%
7,COC(=O)c1cc2occc2n1CC(=O)Nc1ccc(OC)c(OC)c1OC,11.1%
8,CN(Cc1cccc2cnccc12)C(=O)c1cc(COc2ccc(F)cc2Cl)on1,19.5%
9,COc1ccc(C(=O)N2CCN(C3CCCCC3)CC2)cc1OC.O=C(O)C(=O)O,-74.2%
10,COc1ccc(CN2CCN(c3ccccc3F)CC2)cc1O,-51.2%
11,O=C(NCC1CCN(C(=O)c2ccc([N+](=O)[O-])cc2)CC1)c1ccc([N+](=O)[O-])cc1,-74.6%
12,Cc1nc(C)c(-c2csc(Nc3ccc(O)c(C(=O)O)c3)n2)s1,13.6%
13,O=C(C1CCC1)N1CCN(c2ccnc3cc(Cl)ccc23)CC1,-59.6%
14,CN1CCN(NC(=O)c2ccccc2F)CC1,11.7%
15,O=C(NCCc1nc2ccccc2[nH]1)/C(=C/c1ccc2c(c1)OCO2)NC(=O)c1ccccc1Cl,-49.9%
16,CCOC(=O)c1ccc2c(c1)n(CCCS(=O)(=O)[O-])c(/C=C/c1ccc(Cl)cc1)[n+]2CC,-7.29%
17,COc1ccccc1NC(=O)/C=C1\SCC(=O)N1C,2.4%
18,Cc1ccc(OCCC(=O)OCC(=O)NC(=O)NC2CCCCC2)cc1,14.2%
19,O=C(N/N=C/c1c(O)ccc2ccccc12)c1cccc(C(F)(F)F)c1,13.9%
20,COCCCN=Cc1c(-c2ccccc2)[nH]n(-c2nc3ccccc3s2)c1=O,-55.9%
